{
  "source": "ChEMBL document CHEMBL3988442",
  "about": "“University of Dundee, Small-Polar-MMV Screening Library” (2021)",
  "data": [
    {"target": "AMP-activated protein kinase, AMPK (Homo sapiens) (UniProt P54646+O43741+P54619+Q9UGJ0+Q9Y478+Q13131+Q9UGI9)", "assay": "AMP-dependent Kinase enzyme assay. An in vitro enzyme assay that detects ADP turnover that is directly proportional to AMPK activity. This uses naive AMPK that is activated during the assay with MK-8722", "format": "functional", "design": "scale not given: direction of the effect not stated beside the values", "details": "30 µM", "units": {"Percent Effect": "%"}, "values": [
      {"molecule": "Cc1nc2c(c(N[C@H](C(N)=O)C(C)C)n1)Cc1ccccc1OC2", "Percent Effect": -25.7},
      {"molecule": "CC(C)(C)CN(CCC#N)C(=O)c1cccc(CN2CCCC2)c1", "Percent Effect": 7.06},
      {"molecule": "CO[C@H]1C[C@@H](O)C12CCN(C(=O)NCc1ccco1)CC2", "Percent Effect": -2.57},
      {"molecule": "Cc1ncsc1COC(=O)c1cccc2c1OCCO2", "Percent Effect": 7.13},
      {"molecule": "CCC(C)NC(=O)Nc1cccc(OCCCC#N)c1", "note": "(stereo not given)", "Percent Effect": -4.6},
      {"molecule": "CN(C)Cc1cn(-c2ccccc2C(=O)NCC2CCCCN2C)cn1", "note": "(stereo not given)", "Percent Effect": -15.9},
      {"molecule": "Fc1ccc(N2CCN(CCCc3cn[nH]c3)CC2)cc1", "Percent Effect": 3.93},
      {"molecule": "CN1CC=C(CCN(C)C(=O)CCc2ccccc2)CC1", "Percent Effect": -0.771},
      {"molecule": "CCC(C(=O)N(Cc1ccccn1)C1CCCCC1)n1cccn1", "note": "(stereo not given)", "Percent Effect": 1.8},
      {"molecule": "Cn1ccnc1C1(O)CCN(C(=O)Cc2ccccc2)CC1", "Percent Effect": 13.3},
      {"molecule": "COCC(=O)N1CCC(c2c(C(=O)N(C)C)sc3ncccc23)C1", "note": "(stereo not given)", "Percent Effect": 1.82},
      {"molecule": "CN(Cc1ccc(C#N)cc1)CC1CCS(=O)(=O)C1", "note": "(stereo not given)", "Percent Effect": 7.17},
      {"molecule": "COCCC(=O)N1CCCC(CCC(=O)Nc2ccc(Cl)cc2)C1", "note": "(stereo not given)", "Percent Effect": 5.38},
      {"molecule": "CC(NCc1nnc2n1CCCC2)c1nc(C(C)(C)C)no1", "note": "(stereo not given)", "Percent Effect": -0.825},
      {"molecule": "O=C(CCN1CCCCO1)N1CC[C@H](O)[C@@H](O)C1", "Percent Effect": -7.38},
      {"molecule": "O=C(NCc1nnc2n1CCC2)c1cn(-c2cccc(Br)c2)nn1", "Percent Effect": 2.86},
      {"molecule": "CN1CCOC(CNC(=O)CCCc2ccccc2)C1", "note": "(stereo not given)", "Percent Effect": -9.04},
      {"molecule": "CNC(=O)CCOC(=O)c1cccc(-n2cccn2)c1", "Percent Effect": 7.17},
      {"molecule": "COC(=O)c1ccc(Cn2cccc(C(F)(F)F)c2=O)c(OC)c1", "Percent Effect": 6.82},
      {"molecule": "COc1ccccc1N1CCN(C(=O)CCc2nncn2C)C(C)C1", "note": "(stereo not given)", "Percent Effect": 24.5},
      {"molecule": "COCCC(=O)NCCc1nc2cc(-c3ccc(OC)cc3)ncn2n1", "Percent Effect": 20},
      {"molecule": "Cc1ncccc1CNC(CCO)C1CCCCC1", "note": "(stereo not given)", "Percent Effect": -0.143},
      {"molecule": "C[C@@H]1CN(C(=O)C2(Cn3cccn3)CC2)CC[C@@]1(O)C1CCOCC1", "Percent Effect": 6.2},
      {"molecule": "CCn1cnnc1CNC(=O)N1CCOC(c2ccc(Cl)cc2)C1", "note": "(stereo not given)", "Percent Effect": -4.37},
      {"molecule": "Cc1cnn(C2CCCN(C(=O)c3cc(-c4ccco4)[nH]n3)C2)c1", "note": "(stereo not given)", "Percent Effect": -19.9},
      {"molecule": "O=C(NCCCc1nnc2ccccn12)c1ccccc1C1CCNC1", "note": "(stereo not given)", "Percent Effect": 1.24},
      {"molecule": "Cc1cc(N(C)C)nc(N2CCn3c(nnc3C(C)C)C2)n1", "Percent Effect": 8.26},
      {"molecule": "CC(C)Cc1noc(CN(C)C2CCS(=O)(=O)C2)n1", "note": "(stereo not given)", "Percent Effect": -4.29},
      {"molecule": "Cn1cc(CN2CCC(c3ncc(Cl)cc3S(C)(=O)=O)CC2)cn1", "Percent Effect": 9.1},
      {"molecule": "COCC(NC(=O)c1cc(NC(C)=O)ccc1Cl)c1ccnn1C", "note": "(stereo not given)", "Percent Effect": -8.6},
      {"molecule": "CC(C)[C@]1(O)CN(C(=O)C2(Cn3cccn3)CC2)C[C@H]1C", "Percent Effect": -3.27},
      {"molecule": "Cn1ncnc1NCc1ccc(Br)cc1", "Percent Effect": 6.33},
      {"molecule": "Clc1cc(NCc2nccs2)nc2[nH]ccc12", "Percent Effect": 15.1},
      {"molecule": "NCc1cccc(NC(=O)CCN2CCOCC2)c1", "Percent Effect": -8.1},
      {"molecule": "NC(=O)COc1cccc(Cn2cccn2)c1", "Percent Effect": -6.59},
      {"molecule": "Cc1csc(C(=O)N2CCC(S(C)(=O)=O)C2)c1", "note": "(stereo not given)", "Percent Effect": -5.3},
      {"molecule": "CC1(C)O[C@@](C)([C@H]2CC3(CCN(c4ncccn4)CC3)CO2)CC[C@@H]1O", "Percent Effect": 7.88},
      {"molecule": "CCNC(=O)NCc1ccc(-n2ccc(C(F)(F)F)n2)cc1", "Percent Effect": -2.79},
      {"molecule": "COc1ccsc1C(=O)NC1CCN(c2ccc(C#N)cc2)CC1", "Percent Effect": 13.5},
      {"molecule": "Cc1cc(C)n(C2CN(C(=O)c3cn4ccsc4n3)C2)n1", "Percent Effect": -4.27}
    ]}
  ]
}
